Hit rate of the full screen: of about 310,000 compounds, about 14,000 (4.5%) showed an effect of 50% or more. The effect is printed as a negative number. For the sample, strong results were picked, then their nearest neighbours and some compounds at random.
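Also: peak tail current of the secondary pulse compared with the same well before compound.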

The target of the assay is human ether-à-go-go-related gene (hERG) potassium channel (human, UniProt Q12809). As to the kind of experiment: primary screen, population patch clamp on CHO cells stably expressing hERG; higher = less effect of the substance.
Sequence of human ether-à-go-go-related gene (hERG) potassium channel (Q12809 whole entry, looked up): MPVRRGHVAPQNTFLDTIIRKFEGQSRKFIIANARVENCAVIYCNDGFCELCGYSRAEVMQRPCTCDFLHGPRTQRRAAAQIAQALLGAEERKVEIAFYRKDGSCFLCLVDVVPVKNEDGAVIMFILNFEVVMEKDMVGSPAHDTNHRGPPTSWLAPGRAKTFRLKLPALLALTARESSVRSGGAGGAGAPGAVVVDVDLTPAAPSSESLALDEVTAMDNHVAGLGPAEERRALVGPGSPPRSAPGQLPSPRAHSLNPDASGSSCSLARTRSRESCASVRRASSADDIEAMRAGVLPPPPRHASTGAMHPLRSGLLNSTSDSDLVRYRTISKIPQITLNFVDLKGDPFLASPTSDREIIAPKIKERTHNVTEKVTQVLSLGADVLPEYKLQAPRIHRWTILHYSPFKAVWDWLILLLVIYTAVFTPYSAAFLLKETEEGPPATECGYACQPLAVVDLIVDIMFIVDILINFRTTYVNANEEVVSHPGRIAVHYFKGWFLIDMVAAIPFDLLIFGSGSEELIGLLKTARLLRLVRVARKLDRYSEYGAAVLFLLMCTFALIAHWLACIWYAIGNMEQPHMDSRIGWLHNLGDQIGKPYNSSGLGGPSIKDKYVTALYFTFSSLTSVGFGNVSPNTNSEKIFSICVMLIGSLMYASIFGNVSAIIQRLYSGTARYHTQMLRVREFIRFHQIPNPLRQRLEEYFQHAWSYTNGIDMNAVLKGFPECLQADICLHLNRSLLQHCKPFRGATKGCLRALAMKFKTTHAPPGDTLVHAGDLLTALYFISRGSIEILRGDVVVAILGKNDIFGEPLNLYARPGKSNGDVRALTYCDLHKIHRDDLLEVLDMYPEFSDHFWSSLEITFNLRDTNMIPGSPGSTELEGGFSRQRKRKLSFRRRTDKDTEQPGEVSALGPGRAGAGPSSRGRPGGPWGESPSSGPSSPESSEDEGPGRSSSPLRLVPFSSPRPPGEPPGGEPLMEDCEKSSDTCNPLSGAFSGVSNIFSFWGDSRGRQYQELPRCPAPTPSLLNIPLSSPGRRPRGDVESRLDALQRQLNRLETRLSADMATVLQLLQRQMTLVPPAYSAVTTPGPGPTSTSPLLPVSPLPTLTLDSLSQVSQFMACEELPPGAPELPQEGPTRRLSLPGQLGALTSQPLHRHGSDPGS
On to `Cc1ccc(CNC(=O)C23CN(Cc4ccccc4)CC2C(c2ccc([N+](=O)[O-])cc2)=NO3)cc1` (stereo not drawn), for which the “hERG current change (%, negative = inhibition) at 10uM” value amounted to -43.7%.
As for `CCN(CC)C(=S)Nc1ccc2nc3n(c(=O)c2c1)CCCCC3`, the “hERG current change (%, negative = inhibition) at 10uM” value is -21.8%.
With `C/C(=N\NC(=O)c1ccco1)c1cc(Cl)sc1Cl`, the “hERG current change (%, negative = inhibition) at 10uM” value turned out to be -6.11%.
The same measure for `CC[C@@H]1CN(C)[C@H]2Cc3c([nH]c4ccccc34)C(=O)C[C@@H]1[C@@H]2C(=O)OC`: 11.8%; for `CN(C)CCN(C)Cc1ccccc1Sc1cccc2ccccc12.Cl`: -65.3%; for `CN1CCN(c2ccc(Cl)cc2NC(=O)CN2C(=O)NC(C)(c3ccccc3)C2=O)CC1` (stereo not drawn): -23.7%.
Consider `COc1ccc(CN=C2NC(=O)CC(C(=O)Nc3cc(C)cc(C)c3)S2)cc1` (stereo not drawn), for which the “hERG current change (%, negative = inhibition) at 10uM” value is on record as -18.4%.
The same measure for `O=C(Cn1[nH]c(=O)c2ccccc2c1=O)N1CC=C(c2ccccc2)CC1`: -4.76%; for `CCOc1ccc(S(=O)(=O)N(CC(=O)NCc2cccnc2)c2ccc(C)cc2)cc1`: -66.9%.
Turning to `CSc1ccc(S(=O)(=O)Nc2ccc(NC(C)=O)cc2)cc1`, the “hERG current change (%, negative = inhibition) at 10uM” value is on record as -11.3%.
Regarding `Cc1nc2scc(C)n2c(=O)c1S(=O)(=O)NCCc1ccc(Cl)cc1`, the “hERG current change (%, negative = inhibition) at 10uM” value is 7.69%.
With `COc1cccc(CN2CCCN(S(=O)(=O)c3ccc(Br)cc3)CC2)c1`, the “hERG current change (%, negative = inhibition) at 10uM” value is recorded as -58.6%.
Consider `CC1(C)CC(=O)C=C(C(=O)N2CCCC(C(=O)c3cccc(Cl)c3)C2)O1` (stereo not drawn), for which the “hERG current change (%, negative = inhibition) at 10uM” value was -31%.
In the case of `CC(C)CCN(C(=O)CNC(=O)c1cccs1)C(C(=O)NC1CCCCC1)c1cccnc1` (stereo not drawn), the “hERG current change (%, negative = inhibition) at 10uM” value is on record as -36.4%.
As for `O=C(Nc1nc2ccccc2[nH]1)c1ccc(F)c(S(=O)(=O)N2CCOCC2)c1`, the “hERG current change (%, negative = inhibition) at 10uM” value is -50.3%.
For `CCN(CC)C(=O)c1ccc2c(c1[N+](=O)[O-])C(=O)c1ccccc1C2=O`, the “hERG current change (%, negative = inhibition) at 10uM” value is 6.69%.
The same measure for `CC1CCN(C(=S)Nc2ccc(SC(F)F)cc2)CC1`: -33%.
As to `Cc1sc2nc(C3CC3)nc(N3CCN(S(=O)(=O)c4ccc(F)cc4)CC3)c2c1C`, the “hERG current change (%, negative = inhibition) at 10uM” value was determined as -0.18%.
The same measure for `CCN=C1SC(C(N)=O)CC(=O)N1CC` (stereo not drawn): 12.9%; for `CC(NC(=O)C1CCC(CNC(=O)[C@@H]2Cc3ccccc3CN2)CC1)c1ccccc1` (stereo partly drawn): -4.23%; for `Cc1ccc(NC(=O)[C@@H](C)NC(=O)[C@@H]2Cc3ccccc3CN2)cc1`: -14.9%.
Turning to `CC1(C)Cc2c(sc(NC(=O)c3ccc4ncsc4c3)c2C(N)=O)C(C)(C)N1`, the “hERG current change (%, negative = inhibition) at 10uM” value is on record as -30.5%.
The result for `O=Cc1cn(CCC(=O)O)nc1-c1cccc(Br)c1` reads 24.2%.
`CCOC(=O)N1CCN(C(=O)c2ccc(OCC)cc2)CC1`: the “hERG current change (%, negative = inhibition) at 10uM” value is listed as -28.3%.

The values are drawn from PMC4336329 (PLoS ONE, 2015).
